The source made the active and inactive calls. How the source made its calls: active means hit-call score of the fitted dose curve at least 0.9, where 1 is the maximum; inactive means score below 0.9.

Read-out in this test: Matrix Metallopeptidase 9 (MMP9), MMP9 (gene 4318)
As to the kind of experiment: BSK_KF3CT_MMP9: BioMAP Diversity Plus: KF3CT Assay for Matrix Metallopeptidase 9 (MMP9) Biomarker Activity (AID 2283074). To be noted: primary human keratinocytes with fibroblasts; actives raise or lower the signal. The method, then: BSK_KF3CT is a cell-based, multiplexed-readout assay that uses keratinocytes and foreskin fibroblasts, a human skin primary cell co-culture, with measurements taken at 24 hours after chemical dosing in a 96-well plate.BSK_KF3CT_MMP9 is an assay component measured in the BSK_KF3CT assay. It measures MMP-9 antibody related to regulation of gene expression using ELISA technology.Data from the assay component BSK_KF3CT_MMP9 was analyzed into 1 assay endpoint. This assay endpoint, BSK_KF3CT_MMP9, was analyzed with bidirectional fitting relative to DMSO as the negative control and baseline of activity. Using a type of binding reporter, gain or loss-of-signal activity can be used to understand changes in the signaling as they relate to the gene MMP9. Furthermore, this assay endpoint can be referred to as a primary readout, because this assay has produced multiple assay endpoints where this one serves a signaling function. To generalize the intended target to other relatable targets, this assay endpoint is annotated to the protease intended target family, where the subfamily is matrix metalloproteinase.
The levels of cell surface (or secreted, indicated by the prefix "s") biomarker endpoints were measured by ELISA. Overt cytotoxicity to cells in confluent adherent cultures (all systems other than the BT system) was assessed by measuring total protein levels using sulforhodamine B (SRB) staining in parallel cultures at the time of biomarker measurements, indicated as SRB endpoints. For proliferation assays for adherent cell types, individual cell types are cultured at sub-confluence and relative cell numbers quantified by SRB staining at time points optimized for each system (48 h: 3C and CASM3C systems; 72 h: BT and HDF3CGF systems; 96 h: SAg system). SRB was performed by staining cells with 0.1% SRB after fixation with 10% TCA and reading wells at 560 nm.Viability and proliferation of PBMC (T cells) was quantified by Alamar Blue reduction for the SAg and BT systems. For PBMC viability (referred to as PBMC Cytotoxicity within the assay endpoint names), cells were plated (75,000/well in a 96-well plate) and then chemical samples added for 1 h before addition of activators, SEB and TSST-1 (20 ng/mL final concentration each). Cells were incubated for 90 h. Then, Alamar Blue (20 uL/well) (Invitrogen, Cat DAL1100) was added for 6 h, and the plates were read with a fluorescence microplate reader at 546/580 nm (excitation/emission). For PBMC proliferation, cells were plated and activated as above but incubated for only 16 h prior to addition of Alamar Blue. Plates were read after 6 h.
Regarding `OC[C@H]1O[C@H](O[C@]2(CCl)O[C@H](CCl)[C@@H](O)[C@@H]2O)[C@H](O)[C@@H](O)[C@H]1Cl`, the outcome was inactive.

In the case of `CC(=O)OCCC(C)CC(C)(C)C` (stereo not given), the outcome was inactive. The same measure, in the same setting: as for `CC(=O)O[C@]1(C(C)=O)CC[C@H]2[C@@H]3C[C@H](C)C4=CC(=O)CC[C@]4(C)[C@H]3CC[C@@]21C`, the entry is “inactive”; as for `CCC(=O)OCc1ccccc1`, “inactive”.

On to `CNC[C@H](O)c1cccc(O)c1`, for which the result was inactive. On the same count and under the same terms, as for `O=C(O)c1cn(C2CC2)c2cc(N3CCNCC3)c(F)cc2c1=O`, the entry is “inactive”.

As a reminder, the AC50 is the concentration giving half of the maximal activity seen. Take `CC1CCC(C(C)CS)CC1S` (stereo not given): the AC50 was 24 µM (active).

Take `C[C@H]1C[C@@H]2[C@H]([C@@H](O)C[C@@]3(C)[C@H]2CC[C@]3(O)C(=O)CO)[C@@]2(C)C=CC(=O)C=C12`: the outcome was inactive. Same read-out and setting: as for `O=C(O)c1cn(-c2ccc(F)cc2)c2cc(N3CCNCC3)c(F)cc2c1=O`, the entry is “inactive”; as for `O=[N+]([O-])c1cc(C(F)(F)F)ccc1Cl`, “inactive”; as for `CC(=O)/C=C/C1=C(C)CCCC1(C)C`, “inactive”.

For `N#Cc1ccc(CC(=NNC(=O)Nc2ccc(OC(F)(F)F)cc2)c2cccc(C(F)(F)F)c2)cc1`, the result was inactive.

As for `C=CCOC(=O)CCC1CCCCC1`, the result was inactive. Consider `NCCNCCN`, for which the outcome was inactive. Still for that read-out and setting: as for `OC1OC[C@@H](O)[C@H](O)[C@H]1O` (stereo not given in full), the entry is “inactive”; as for `CCCCC(CC)COC(=O)/C=C\C(=O)OCC(CC)CCCC` (stereo not given), “inactive”. The same measure, in the same setting: with `CC(C)Oc1ccccc1O` the entry was “inactive”. On the same count and under the same terms, as for `O=C=NC1CCC(CC2CCC(N=C=O)CC2)CC1` (stereo not given), the entry is “inactive”; as for `C=C[Si](OCC)(OCC)OCC`, “inactive”; as for `Cc1ccc2n[nH]nc2c1`, “inactive”. Take `CC(=O)[C@H]1CC[C@H]2[C@@H]3CC=C4C[C@@H](O)CC[C@]4(C)[C@H]3CC[C@]12C`: the outcome was inactive. Take `C=C(C)C(=O)O[C@H]1C[C@@H]2CC[C@@]1(C)C2(C)C`: the AC50 was 20 µM (active). Same read-out and setting: as for `CN(CCOc1ccc(CC2SC(=O)NC2=O)cc1)c1ccccn1` (stereo not given), the figure is 3.97 µM (active).

In the case of `CCc1c(C)cc(N)c(CC)c1N`, the outcome was inactive.

In the case of `Nc1cc([N+](=O)[O-])ccc1Cl`, the outcome was inactive. On the same count and under the same terms, with `CCCCCCCCCC=O` the entry was “inactive”; with `O=C1CCCCCCCCCCCCCCO1`, “inactive”.

As for `O=C1OC2(c3cc(Br)c(O)c(Br)c3Oc3c2cc(Br)c(O)c3Br)c2c(Cl)c(Cl)c(Cl)c(Cl)c21`, the half-maximal activity concentration (AC50) is 3.53 µM (active). Consider `CC(C)c1ccc(C(C)C)cc1`, for which the result was inactive. Turning to `CCCCC/C=C/C=C/C=O`, the AC50 was 26.8 µM (active).

For `C#C[C@]1(O)CC[C@H]2[C@@H]3CCC4=Cc5oncc5C[C@]4(C)[C@H]3CC[C@@]21C`, the AC50 is 3.97 µM (active).

On to `BrC1CCC(Br)C(Br)CCC(Br)C(Br)CCC1Br` (stereo not given), for which the AC50 is 4.72 µM (active). The same measure, in the same setting: with `c1ccc2sc(SN(C3CCCCC3)C3CCCCC3)nc2c1` the figure was 0.888 µM (active). In the case of `O=P(c1ccccc1)(c1ccccc1)c1ccccc1`, the outcome was inactive. Still for that read-out and setting: with `COC(=O)c1ccc(C)cc1` the entry was “inactive”. On the same count and under the same terms, with `Cc1cc(C2(c3cc(C)c(O)cc3C)OS(=O)(=O)c3ccccc32)c(C)cc1O` the entry was “inactive”; with `O=C(O)C[C@H](O)C[C@H](O)/C=C/c1c(C2CC2)nc2ccccc2c1-c1ccc(F)cc1`, “inactive”. Turning to `CC1COc2ccccc2N1C(=O)C(Cl)Cl` (stereo not given), the AC50 is 13.7 µM (active). In the case of `CCn1c2ccccc2c2cc(N)ccc21`, the outcome was inactive.

Take `CC(C)(COC(=O)c1ccccc1)COC(=O)c1ccccc1`: the outcome was inactive.
